High-throughput results as filed in PubChem.
Shown are actives, neighbours in structure and some others; about 1.4% of the full set was active somewhere.
MCL1 BIM primary: inhibitors of human MCL1 binding to BIM-BH3 peptide; 320,000 compounds, 0.68% hits; inhibition, % at 10.9 µM; AID 2057; GST-MCL1 / FITC-Bim-BH3 fluorescence polarization;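 active = inhibition above the mean inhibition of all tested compounds plus 3 SD, set per campaign, cut at about 40% in these data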;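 also: 0% = DMSO wells and 100% = unlabeled Bim-BH3 peptide control; higher means more loss of mP so more displacement of Bim peptide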
Target sequence (Q07820 whole entry, looked up): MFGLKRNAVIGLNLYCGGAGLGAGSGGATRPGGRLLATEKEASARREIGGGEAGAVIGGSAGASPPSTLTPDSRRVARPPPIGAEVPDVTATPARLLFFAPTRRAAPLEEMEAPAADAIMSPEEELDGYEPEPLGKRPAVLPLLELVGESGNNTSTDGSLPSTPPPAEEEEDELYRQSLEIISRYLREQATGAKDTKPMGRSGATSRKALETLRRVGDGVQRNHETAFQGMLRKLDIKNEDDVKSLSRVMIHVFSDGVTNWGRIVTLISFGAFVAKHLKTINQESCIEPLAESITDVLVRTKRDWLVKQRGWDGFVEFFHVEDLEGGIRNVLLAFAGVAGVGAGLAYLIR
Bcl-xL primary: inhibitors of human Bcl-xL; inhibition, % at 10.9 µM; 320,000 compounds, 0.7% hits; GST-Bcl-xL / FITC-Bim BH3 peptide fluorescence polarization; Q07817;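 active = inhibition above the mean of all tested compounds plus 3 SD, cutoff set per campaign, cut at about 30% in these data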;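 also: 0% = DMSO wells and 100% = unlabeled Bim-BH3 peptide competitor; inhibitors lower millipolarization by displacing the labeled peptide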
Target sequence (Q07817 whole entry, looked up): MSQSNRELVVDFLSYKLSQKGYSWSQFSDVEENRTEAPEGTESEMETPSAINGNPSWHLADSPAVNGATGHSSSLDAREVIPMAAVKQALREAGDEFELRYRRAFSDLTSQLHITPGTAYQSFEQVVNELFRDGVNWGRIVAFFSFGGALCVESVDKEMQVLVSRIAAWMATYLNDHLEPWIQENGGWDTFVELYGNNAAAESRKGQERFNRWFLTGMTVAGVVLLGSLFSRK
MEX-5 binding: C. elegans MEX-5 TCR-2 RNA binding activity | MEX-5/FITC-TCR2 RNA binding, fluorescence polarization; hits give low values | activity score (negative = inhibition of binding), % at 10 µM | 300,000 compounds, 0.38% hits;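 active = inhibition past about -25% in most replicates, and total fluorescence under double the plate's negative control median, limit read from the data; inconclusive = replicates evenly split on the limit, or fluorescence at least double controls; inactive = too little inhibition in most replicates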;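 also: 0% = DMSO and -100% = 5 µM competing unlabeled TCR2 RNA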
EBV gp42 block: inhibitors of Epstein-Barr virus glycoprotein 42; Fluorescence polarization binding assay, mP read-out; inhibition, % (tested at 21.74 µM); 220,000 compounds, 0.42% hits; AID 1085; in the data active = inhibition above about 50%
GLD-1 RNA inh: GLD-1-TGE RNA interaction inhibition (C. elegans) | Q17339 | purified GLD-1 + fluorescein TGE RNA, fluorescence polarization | inhibition, % at 5.96 µM | 320,000 compounds, 0.44% hits;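 active = percent inhibition above a per-plate cutoff, the plate mean of test compounds plus 3 SD, cut at about 30% in these data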;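 also: 0% = DMSO wells with GLD-1 and probe and 100% = wells lacking GLD-1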
E coli Lon inh: E. coli protease La inhibition; 360,000 compounds, 0.42% hits; P0A9M0; purified E. coli Lon protease, fluorescence polarization; AID 602123; inhibition, % at 7.94 µM; in the data active = inhibition above about 13%, passing the limit was not always enough;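 also: 0% = enzyme with probe and DMSO and 100% = no enzyme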
eLon confirm: E. coli Lon inhibition confirmation | inhibition, % at 7.94 µM | shares compounds with E coli Lon inh | 1,400 compounds, 31% hits | purified E. coli Lon, fluorescence polarization; in the data active = inhibition above about 16%;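 also: 0% = enzyme with probe and DMSO and 100% = no enzyme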
An asterisk follows results filed as active; u = inconclusive; x = no result given; + = active, no number.

SMILES	MCL1 BIM primary	Bcl-xL primary	MEX-5 binding	EBV gp42 block	GLD-1 RNA inh	E coli Lon inh	eLon confirm
CCCNC(=O)c1ccc2c(=O)c(O)c(-c3cccc(Br)c3)[nH]c2c1	3	7	-84*	-11	9	143*	135*
CCSc1nnc(-c2cccs2)o1	6	3	-2	-4	-6	65*	-3
CCCCNC(=O)[C@H]1C[C@H]1[C@@H](O)[C@H](CO)NC(=O)[C@H](Cc1ccccc1)NC(=O)OC(C)(C)C	-4	-2	1	x	3	-4	x
Cc1ccc(NC(=O)COc2ccccc2C(N)=O)cc1S(=O)(=O)N1CCCCCC1	-10	-6	x	x	4	22*	1
Cc1ccsc1C1Nc2ccc3ncccc3c2C2=C1C(=O)CC(C)(C)C2 (stereo not given)	9	9	1	-17	12	22*	3
CCN(CC)C(=O)CSc1nnc2c3ccccc3n(C)c2n1	-3	-3	-1	x	-4	-2	x
COC(=O)C(Cc1ccccc1)NCC(=O)Nc1cccc(Cl)c1C (stereo not given)	-3	0	0	x	-7	-3	x
Cc1ccc(-c2nc3ncccc3o2)cc1NC(=O)c1cccnc1	0	4	-1	-26	7	31*	-8
CCn1c(SCc2ccc(C(=O)Nc3nccs3)cc2)nnc1-c1ccc(NC(C)=O)cc1	13	6	0	-16	-10	2	x
O=C(CSc1nnc(Cc2cccs2)n1C1CC1)NC1CCS(=O)(=O)C1 (stereo not given)	2	4	x	x	6	13	x
COc1ccc(/C(N)=N/OC(=O)C2CCC(=O)N2S(=O)(=O)c2ccc(C)cc2)cc1OC (stereo not given)	0	-5	-1	0	6	0	x
NC(=O)C1=C[C@H](c2coc3ccccc3c2=O)C[C@H](OCCCCO)O1	5	0	-2	-13	6	-3	x
COc1ccc(Br)cc1-c1noc(-c2ccccc2)n1	-3	1	-1	-15	-9	1	x
O=C(C[C@H]1C/C=C\CC[C@H](Cc2ccc(F)cc2)C(=O)OC[C@H]2CCCN2C1=O)N[C@@H](CO)Cc1ccccc1	x	x	x	x	2	40*	5
O=C(Nc1cccc(Cl)c1)Nn1cnnc1	-1	3	0	-17	0	104*	-1
CNC(=O)CN1C(=O)NC2(CCc3ccccc32)C1=O (stereo not given)	-1	-3	1	-23	1	3	x
O=C(NNC(=O)c1ccccc1-n1cccc1)c1cncc(Br)c1	x	x	x	x	7	38*	-55
CCN(CC)S(=O)(=O)c1ccc(N2CCOCC2)c(NC(=O)CN2C(=O)NC3(CCCC3)C2=O)c1	x	x	x	x	x	-9	x
Cc1ccc(CN2CCSc3sccc3C2=O)cc1	29	1	1	-1	-4	-6	x
COc1cc2c(c(OC)c1OC)C(=O)CO2	x	x	x	x	x	3	x
COc1ccccc1/C=c1\sc2nc(-c3ccccc3OC)nn2c1=O	-3	6	x	-2	1	-1	x
COc1ccc(N)cc1-n1c(C)ccc1C	46*	38*	-1	-13	11	52*	18*
COc1cccc(NC(=S)N2CCN(c3ccccn3)CC2)c1	-1	0	1	-14	-5	+	-3
CC(C)(C)OC(=O)[C@H](Cc1ccccc1)NC(=O)c1nc[nH]c1C(=O)N1CCNCC1	x	x	x	x	4	-2	x
Cc1ccc(-c2nnc(N3CCN(C(=O)Cn4c(=O)n(C)c5ccccc54)CC3)c3ccccc23)cc1	8	5	1	-6	0	24*	2
SMILES	MCL1 BIM primary	Bcl-xL primary	MEX-5 binding	EBV gp42 block	GLD-1 RNA inh	E coli Lon inh	eLon confirm
Cc1ccc2c(ccc[n+]2CC(=O)c2ccccc2)c1	20	24	-3	13	-20	-2	x
CCOC(=O)[C@H]1[C@H]2COc3ccc(OC)cc3[C@@H]2N2C(=O)CN(Cc3ccc(F)cc3)C(=O)[C@@]12C	1	1	x	x	-3	8	x
CC(C)c1ccc(OCC(=O)Nc2ccccc2C(=O)N2CCOCC2)cc1	3	0	-3	x	1	-13	x
Cc1ccc2nc(N3CCN(C)CC3)c(C=O)c(=O)n2c1	38	34*	-6	x	16	64*	-1
CCOC(=O)C1CCN(CC(=O)Nc2cc(S(=O)(=O)N3CCCCC3)ccc2Cl)CC1	x	x	x	x	x	23*	3
COc1cc(C)ccc1OCc1cc(C(=O)N2CCCCCC2)no1	x	x	0	x	x	-11	x
COC(=O)N1CCCC(c2cc(C(=O)Nc3ccccc3Cl)no2)C1 (stereo not given)	x	x	x	x	x	52*	1
O=C(NCCN1CCOCC1)c1cc(S(=O)(=O)NCCCN2CCCC2=O)ccc1Cl	11	5	-2	-9	-1	40*	10
Cn1c(-c2ccc(F)cc2)cnc1SCC(=O)N1CCCc2ccccc21	-9	4	0	2	3	19*	2
COCCn1c2nc(=O)n(-c3ccccc3)c(=O)c-2nc2ccccc21	x	x	x	x	x	+	+
Cc1cccc(OCC(=O)Nc2ccc3c(c2)nc2n3CCOC2)c1	1	2	-2	x	1	-3	x
CC(C)N1CC=C2C(C#N)=C(N)C(C#N)(C#N)C(c3ccccc3)C2C1 (stereo not given)	128*	117*	u	72*	93*	53*	20*
CCN(CC(=O)NCc1ccc(F)cc1)CC(=O)Nc1ccc(Br)cc1F	x	x	x	x	-2	22*	-2
COc1ccc(OC)c(/C=C/C(=O)NCCc2nc3ccccc3[nH]2)c1	-3	-2	0	-10	1	-3	x
C=CCN(CC=C)c1nc2ccccc2nc1C(C#N)C(=O)OC(C)C (stereo not given)	13	16	-5	-6	17	16*	-12
COC1(OC)N=C(N)C2(C#N)C(c3ccccc3)NC(C)=CC12C#N (stereo not given)	10	11	-6	-7	6	-2	x
CC1(C(=O)NS(=O)(=O)C2CC2)CCN(C(=O)COCc2ccccc2)C1 (stereo not given)	x	x	x	x	x	-6	x
O=C(CNC(=O)c1cccc(F)c1)N/N=C/C=C/c1ccccc1	1	2	-1	-5	-4	17*	3
O=C(CN1CCN(S(=O)(=O)c2ccc(Br)cc2)CC1)N/N=C/c1ccccc1C(=O)O	-4	3	0	x	0	1	x
Cc1ccc(S(=O)(=O)N2CCC[C@H]2C(=O)OCc2nc3ccccc3s2)cc1	x	x	x	x	x	3	x
Cc1ccc(C)c(-c2cc(C(=O)NC3CC3)c3ccccc3n2)c1	x	x	x	x	x	-8	x
C[C@H]1CCCCO[C@@H](CN(C)S(=O)(=O)c2ccc(F)cc2)[C@@H](C)CN([C@@H](C)CO)C(=O)c2cc(NC(=O)Nc3ccc4c(c3)OCO4)ccc2O1	x	x	x	x	x	-3	x
